Shiga toxin inh = inhibitors of Shiga toxin in Vero cells. AID 2315. Vero cells, Shiga toxin protein synthesis inhibition reporter. inhibition, % at 38.7 µM. hit rate 9.2% among 290,000; in the data active = inhibition mostly above about 28%, no sharp cut-off; inactive = mostly below about 43%; also: 0% is about no effect
FMDV inh = blocks foot and mouth disease virus | AID 1159524 | hit rate 1.2% among 410,000 | FMDV antiviral cell-based qHTS | Potency, µM (series often up to 57.9 µM), for the others: top-dose activity change, negative = inhibition, usual class: inhibitors; calls by dose curve; tested in HEK293T cells; also: read-out not given here; potency is read from the fitted curve at half-maximal effect; % is scaled to controls: 0 for no effect and ±100 for the full control effect; nearly all actives have a fitted effect of over 45% in size
CHX counter = counter-screen hit for Shiga toxin inhibitors, cycloheximide; AID 2314; cell reporter, cycloheximide protein synthesis inhibition counterscreen; hit rate 12% among 300,000; max response, %; in the data active = max response mostly above about 13%, no sharp cut-off; inactive = mostly below about 14%; also: read at 38.3 µM for the half of the compounds with a filed dose; 0% is about no effect
Sm TGR inh = S. mansoni TGR enzyme inhibition. Q962Y6. purified TGR, DTNB reduction, TNB absorbance 405 nm. Potency, µM (highest dose often 114 µM), without a hit: at the top dose activity change, negative = inhibition, hits mostly inhibitors. hit rate 3% among 360,000. AID 485364; active = well fitted inhibition curve with a large enough effect; inconclusive = small, poorly fitted or top-dose-only effect; inactive = no such curve, though single readings can be large or run the other way; also: potency is read from the fitted curve at half-maximal effect; % is scaled to controls: 0 for no effect and ±100 for the full control effect; nearly all actives have a fitted effect of over 60% in size
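First, TGR (20 nM dispensed) and NADPH were mixed with compound. Second, a 15 min room-temperature incubation followed. Third, further NADPH and then DTNB were added to start the reaction. Finally, TNB absorbance was monitored kinetically.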
Starred values were filed as active, the others as inactive. Rows were chosen to be rich in hits. Some 12% of all compounds tested hit in one or more screens of this group.

For COc1ccc(Oc2ccc(/C=C/C(=O)c3cccc(OC)c3)cc2[N+](=O)[O-])cc1 the results were Shiga toxin inh -12, FMDV inh 32µM*, CHX counter -3 and Sm TGR inh -11%.
COc1ccc(C(=O)Nc2cc(S(=O)(=O)c3ccc(Cl)cc3)c(O)c(C)c2C)cc1 was read as FMDV inh 48% and Sm TGR inh 4%.
Screening C/C(=N\NC(=O)c1ccccc1)c1ccc(NC(=O)c2cccs2)cc1 returned Shiga toxin inh 106*, FMDV inh 12%, CHX counter 23* and Sm TGR inh -13%.
Screening Cc1ccccc1-c1nc(CS(=O)CC(=O)NCc2ccccn2)c(C)o1 (centres undefined) returned Shiga toxin inh -9, FMDV inh -3%, CHX counter -7 and Sm TGR inh inconclusive.
NC(N)=NS(=O)(=O)c1ccc(NC(=S)NC(=O)c2ccc(Br)cc2)cc1 was read as Shiga toxin inh -4, FMDV inh -20%, CHX counter -1 and Sm TGR inh -35%.
`O=C(O)c1ccc(NC(=S)NC(=O)c2ccc3ccccc3c2)cc1` gave Shiga toxin inh 20, FMDV inh 1%, CHX counter -2 and Sm TGR inh 0%.
`O=C(NCc1ccccc1)c1nc2ccccc2s1` gave Shiga toxin inh 37, FMDV inh 36%, CHX counter 23* and Sm TGR inh 6%.
`CC(C)CCn1c(SCc2ccc(F)cc2Cl)nc2ccsc2c1=O` gave FMDV inh -22% and Sm TGR inh -17%.
For CC(C)CNC(=O)Nc1ccc(F)c(Cl)c1 the results were Shiga toxin inh 40, FMDV inh 93% and CHX counter 26*.
Screening CC(=O)c1ccc(NC(=O)C2CCC(CNS(=O)(=O)c3cccc4nsnc34)CC2)cc1 (centres undefined) returned FMDV inh -10% and Sm TGR inh 2%.
C=CCN1CCN(C(=O)c2ccc(-c3ccccc3)cc2)CC1 was read as Shiga toxin inh -6, FMDV inh -9%, CHX counter -3 and Sm TGR inh -20%.
Screening N/C(=N\OC(=O)c1ccc2c(c1)OCO2)c1ccc(Cl)cc1 returned Shiga toxin inh 91*, CHX counter 62* and Sm TGR inh 11%.
Cc1cc2c(n1-c1ccc(C(=O)NCC(C)c3ccccc3)cc1)CCCC2 (centres undefined) was read as FMDV inh 18% and Sm TGR inh inconclusive.
`O=C(CSc1nnc(-c2ccccn2)o1)Nc1ccccc1Cl` gave Shiga toxin inh 71*, FMDV inh 60%, CHX counter 33* and Sm TGR inh -10%.
For Cc1cccc(NC(=O)CSc2nnc(-c3cccs3)o2)c1 the results were FMDV inh 20% and Sm TGR inh -5%.
Cc1ccc(CNc2nc(CN3CCNC(=O)C3)nc3ccccc23)o1 was read as FMDV inh 21%.
CCSc1nnc(-c2cccnc2)n1Cc1ccco1 was read as Shiga toxin inh -13, FMDV inh 8%, CHX counter -3 and Sm TGR inh 35µM*.
Screening COc1cccc(-c2nc(=S)c3c(n2Cc2ccco2)CCCC3)c1 returned Shiga toxin inh -3, FMDV inh -21%, CHX counter 1 and Sm TGR inh inconclusive.
Cc1ccc(NC(=O)c2ccc(Cl)cc2Cl)c(C(=O)c2ccccc2)c1 was read as FMDV inh -10% and Sm TGR inh 10%.
Screening CCc1ccc(NCc2nc3ccccc3c(=O)[nH]2)cc1 returned Shiga toxin inh 88*, FMDV inh -17%, CHX counter 25* and Sm TGR inh 0%.
`COC(=O)c1ccc2c(=O)n(CCCCCC(=O)NCCc3ccccc3)c(=O)[nH]c2c1` gave FMDV inh -4% and Sm TGR inh -3%.
Screening CC(=O)c1ccc(NC(=O)c2cc(CC(C)C)nc3ccccc23)cc1 returned Shiga toxin inh 82*, FMDV inh 20%, CHX counter 48* and Sm TGR inh 7%.
Cc1ccc(SCC(c2ccccc2)N2CCN(CC(C)C)CCC2=O)cc1 (centres undefined) was read as Shiga toxin inh 89* and CHX counter 42*.
Screening C/C=C\C=C\C(=O)Nc1cccc(C2=NOC3(C2)C[C@H](C(N)=O)N(C(=O)c2ccccc2C(=O)c2ccccc2)C3)c1 (some centres undefined) returned Shiga toxin inh 1, FMDV inh -19%, CHX counter 7 and Sm TGR inh 3.2µM*.
Screening CC(CCc1ccco1)NC(=O)Nc1cccc(F)c1 (centres undefined) returned Shiga toxin inh 16, FMDV inh 38%, CHX counter 21* and Sm TGR inh -32%.
`COC(=O)C(=Cc1ccccc1[N+](=O)[O-])C(=O)OC` gave Shiga toxin inh -1, FMDV inh 16µM*, CHX counter 8 and Sm TGR inh 7.1µM*.
CC1CCN(C(=O)CSc2ccc(-c3cccc([N+](=O)[O-])c3)nn2)CC1 was read as Shiga toxin inh -5, FMDV inh inconclusive, CHX counter 13 and Sm TGR inh -1%.
O=C(CCc1ccc(S(=O)(=O)N2CCOCC2)cc1)Nc1ccc2c(c1)OCCO2 was read as Shiga toxin inh 49*, FMDV inh -17%, CHX counter 14* and Sm TGR inh 0%.
`Cc1ccc(-n2nc(CO)c(C(=O)NCCCc3ccccc3)n2)cc1` gave FMDV inh -7% and Sm TGR inh 3%.
Cc1nn(C)c(C(=O)N/N=C/c2ccccc2)c1[N+](=O)[O-] was read as Shiga toxin inh -6, FMDV inh 10%, CHX counter -2 and Sm TGR inh 1%.
For Cc1ccccc1NC(=O)CC(=O)c1ccccc1 the results were Shiga toxin inh 22, FMDV inh 50%, CHX counter 18* and Sm TGR inh -5%.
Screening Cc1ccc(CNc2nc(-c3ccco3)nn2S(C)(=O)=O)cc1 returned FMDV inh 32% and Sm TGR inh -9%.
For c1ccc(Oc2ccc(-c3ccn[nH]3)cc2)cc1 the results were Shiga toxin inh 69*, FMDV inh 62%, CHX counter 37* and Sm TGR inh 4%.
For CCC(CC)C(=O)c1c[nH]c(C(=O)NCc2ccccc2OC)c1 the results were Shiga toxin inh 6, FMDV inh 40µM*, CHX counter 0 and Sm TGR inh 9%.
Screening Cc1nc(SC2CC(=O)N(c3ccccc3)C2=O)nc2c1CCCC2 (centres undefined) returned Shiga toxin inh 5, FMDV inh -6%, CHX counter 12 and Sm TGR inh -23%.
O=C(Cc1cccs1)NCc1ccccc1Br was read as Shiga toxin inh 63*, FMDV inh 56%, CHX counter 36* and Sm TGR inh -9%.
For CC(C)c1cnc2c(c1SCC(=O)NCc1ccccc1)c(=O)n(C)c(=O)n2C the results were FMDV inh 2% and Sm TGR inh 1%.
For Cc1ccc(C(=O)OCc2cc(=O)n3nc(-c4cccs4)sc3n2)cc1 the results were FMDV inh -18% and Sm TGR inh 0%.
`CN(C)CCCNc1cc(C(C)(C)C)nc2c(-c3ccccc3)cnn12` gave Shiga toxin inh 61*, FMDV inh 5%, CHX counter 47* and Sm TGR inh -2%.

Bioassay records: PubChem, National Center for Advancing Translational Sciences (NCATS)
